Laboratory results: the supplement of paper PMC11001985

compound: C#CCNC(=O)CCSSCCC(=O)NCCc1ccc(C=O)c(C=O)c1; experiment: lysine labeling ratio R10:1 (500 µM / 50 µM probe), SILAC-ABPP in living cells; higher = lower intrinsic lysine reactivity toward the probe, active = 2 or less; details: HeLa; probe concentrations 500 vs 50 µM
Outline: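 R, given per lysine, is the filtered median high-probe/low-probe MS1 peptide ratio, with the median then taken across forward and reverse replicates. Cells were living SILAC light and heavy HeLa cells in PBS at room temperature, labelled with 50 µM or 500 µM of an alkyne-tagged, disulfide-linked lysine probe. The ceiling applied is 20.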

Chain of UniProt P15144 (P15144 whole entry): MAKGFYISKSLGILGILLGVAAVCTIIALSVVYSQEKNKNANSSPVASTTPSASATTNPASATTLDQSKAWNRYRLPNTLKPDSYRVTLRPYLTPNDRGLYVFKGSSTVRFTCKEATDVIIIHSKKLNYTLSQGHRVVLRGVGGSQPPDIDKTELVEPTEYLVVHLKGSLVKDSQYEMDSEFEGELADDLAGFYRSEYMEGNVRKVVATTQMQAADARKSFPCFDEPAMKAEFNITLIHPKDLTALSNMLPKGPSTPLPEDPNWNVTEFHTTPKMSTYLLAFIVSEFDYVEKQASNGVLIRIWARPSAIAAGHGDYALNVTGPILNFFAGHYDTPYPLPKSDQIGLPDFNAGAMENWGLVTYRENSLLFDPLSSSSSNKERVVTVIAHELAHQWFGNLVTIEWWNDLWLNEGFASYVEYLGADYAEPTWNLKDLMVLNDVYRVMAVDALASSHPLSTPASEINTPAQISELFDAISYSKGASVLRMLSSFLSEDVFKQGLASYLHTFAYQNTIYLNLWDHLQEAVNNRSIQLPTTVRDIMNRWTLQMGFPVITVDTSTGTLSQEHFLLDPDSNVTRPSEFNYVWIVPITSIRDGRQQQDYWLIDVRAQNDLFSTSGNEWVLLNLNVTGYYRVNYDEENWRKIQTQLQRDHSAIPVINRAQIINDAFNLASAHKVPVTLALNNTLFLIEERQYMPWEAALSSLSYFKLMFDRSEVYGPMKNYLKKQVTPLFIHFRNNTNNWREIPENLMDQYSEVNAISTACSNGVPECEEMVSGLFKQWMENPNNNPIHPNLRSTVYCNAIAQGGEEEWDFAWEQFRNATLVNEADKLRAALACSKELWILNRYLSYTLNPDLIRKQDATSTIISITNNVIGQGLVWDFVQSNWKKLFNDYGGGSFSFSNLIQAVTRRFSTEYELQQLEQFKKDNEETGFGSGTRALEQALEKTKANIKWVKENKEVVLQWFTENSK
Chain of UniProt P26038 (P26038 whole entry): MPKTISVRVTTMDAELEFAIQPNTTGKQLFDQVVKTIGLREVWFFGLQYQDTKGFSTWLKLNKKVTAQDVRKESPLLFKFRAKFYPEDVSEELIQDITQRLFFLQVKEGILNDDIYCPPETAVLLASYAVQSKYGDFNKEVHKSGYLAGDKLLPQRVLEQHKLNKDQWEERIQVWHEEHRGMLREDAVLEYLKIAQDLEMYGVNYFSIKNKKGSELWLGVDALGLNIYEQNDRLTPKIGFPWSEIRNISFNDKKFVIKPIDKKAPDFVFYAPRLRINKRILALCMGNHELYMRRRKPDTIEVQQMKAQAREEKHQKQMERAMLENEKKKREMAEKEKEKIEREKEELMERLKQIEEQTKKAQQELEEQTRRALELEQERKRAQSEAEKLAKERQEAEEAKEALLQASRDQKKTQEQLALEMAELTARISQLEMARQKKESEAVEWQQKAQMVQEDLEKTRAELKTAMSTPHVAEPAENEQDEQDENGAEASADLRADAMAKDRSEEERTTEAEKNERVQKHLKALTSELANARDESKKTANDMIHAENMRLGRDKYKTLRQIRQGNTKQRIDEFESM
Chain of UniProt Q9NR28 (Q9NR28 whole entry): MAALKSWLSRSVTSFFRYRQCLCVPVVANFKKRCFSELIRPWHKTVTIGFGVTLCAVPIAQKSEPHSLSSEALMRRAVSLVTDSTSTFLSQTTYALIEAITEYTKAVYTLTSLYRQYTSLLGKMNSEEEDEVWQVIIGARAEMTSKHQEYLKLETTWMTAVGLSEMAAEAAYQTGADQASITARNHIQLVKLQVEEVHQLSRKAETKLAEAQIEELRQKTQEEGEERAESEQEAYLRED
Chain of UniProt P53621 (P53621 whole entry): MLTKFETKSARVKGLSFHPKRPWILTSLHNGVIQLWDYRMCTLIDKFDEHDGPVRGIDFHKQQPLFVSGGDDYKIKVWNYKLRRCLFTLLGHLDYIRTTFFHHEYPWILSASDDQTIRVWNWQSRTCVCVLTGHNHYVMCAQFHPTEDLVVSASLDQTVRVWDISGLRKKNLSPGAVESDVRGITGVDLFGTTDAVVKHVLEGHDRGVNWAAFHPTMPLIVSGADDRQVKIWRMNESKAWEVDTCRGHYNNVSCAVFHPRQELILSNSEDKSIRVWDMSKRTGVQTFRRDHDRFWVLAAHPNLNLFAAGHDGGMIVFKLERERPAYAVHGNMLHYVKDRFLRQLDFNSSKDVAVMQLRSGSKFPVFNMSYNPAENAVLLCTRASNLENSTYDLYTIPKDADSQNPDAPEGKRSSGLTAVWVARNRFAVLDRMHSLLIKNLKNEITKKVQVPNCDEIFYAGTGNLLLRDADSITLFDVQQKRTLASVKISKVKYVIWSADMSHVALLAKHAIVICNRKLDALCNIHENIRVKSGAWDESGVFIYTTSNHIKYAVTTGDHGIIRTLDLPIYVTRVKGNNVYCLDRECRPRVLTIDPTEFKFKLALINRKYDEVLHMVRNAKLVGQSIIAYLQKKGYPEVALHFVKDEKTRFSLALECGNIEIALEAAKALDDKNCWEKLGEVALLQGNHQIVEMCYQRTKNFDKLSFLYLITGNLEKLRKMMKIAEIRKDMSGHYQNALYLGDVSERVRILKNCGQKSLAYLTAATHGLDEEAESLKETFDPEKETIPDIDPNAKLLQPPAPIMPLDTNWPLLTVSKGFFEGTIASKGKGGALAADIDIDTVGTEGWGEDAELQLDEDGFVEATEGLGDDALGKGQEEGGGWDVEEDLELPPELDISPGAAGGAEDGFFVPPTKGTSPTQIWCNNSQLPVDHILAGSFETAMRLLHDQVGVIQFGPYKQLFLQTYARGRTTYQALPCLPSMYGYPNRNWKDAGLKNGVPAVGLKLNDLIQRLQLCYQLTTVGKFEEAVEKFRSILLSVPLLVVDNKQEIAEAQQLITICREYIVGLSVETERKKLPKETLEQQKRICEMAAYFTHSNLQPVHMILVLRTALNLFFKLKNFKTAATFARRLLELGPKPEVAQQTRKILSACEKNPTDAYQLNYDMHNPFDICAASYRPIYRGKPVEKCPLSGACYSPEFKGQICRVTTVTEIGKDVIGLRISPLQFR
Chain of UniProt P06756 (P06756 whole entry): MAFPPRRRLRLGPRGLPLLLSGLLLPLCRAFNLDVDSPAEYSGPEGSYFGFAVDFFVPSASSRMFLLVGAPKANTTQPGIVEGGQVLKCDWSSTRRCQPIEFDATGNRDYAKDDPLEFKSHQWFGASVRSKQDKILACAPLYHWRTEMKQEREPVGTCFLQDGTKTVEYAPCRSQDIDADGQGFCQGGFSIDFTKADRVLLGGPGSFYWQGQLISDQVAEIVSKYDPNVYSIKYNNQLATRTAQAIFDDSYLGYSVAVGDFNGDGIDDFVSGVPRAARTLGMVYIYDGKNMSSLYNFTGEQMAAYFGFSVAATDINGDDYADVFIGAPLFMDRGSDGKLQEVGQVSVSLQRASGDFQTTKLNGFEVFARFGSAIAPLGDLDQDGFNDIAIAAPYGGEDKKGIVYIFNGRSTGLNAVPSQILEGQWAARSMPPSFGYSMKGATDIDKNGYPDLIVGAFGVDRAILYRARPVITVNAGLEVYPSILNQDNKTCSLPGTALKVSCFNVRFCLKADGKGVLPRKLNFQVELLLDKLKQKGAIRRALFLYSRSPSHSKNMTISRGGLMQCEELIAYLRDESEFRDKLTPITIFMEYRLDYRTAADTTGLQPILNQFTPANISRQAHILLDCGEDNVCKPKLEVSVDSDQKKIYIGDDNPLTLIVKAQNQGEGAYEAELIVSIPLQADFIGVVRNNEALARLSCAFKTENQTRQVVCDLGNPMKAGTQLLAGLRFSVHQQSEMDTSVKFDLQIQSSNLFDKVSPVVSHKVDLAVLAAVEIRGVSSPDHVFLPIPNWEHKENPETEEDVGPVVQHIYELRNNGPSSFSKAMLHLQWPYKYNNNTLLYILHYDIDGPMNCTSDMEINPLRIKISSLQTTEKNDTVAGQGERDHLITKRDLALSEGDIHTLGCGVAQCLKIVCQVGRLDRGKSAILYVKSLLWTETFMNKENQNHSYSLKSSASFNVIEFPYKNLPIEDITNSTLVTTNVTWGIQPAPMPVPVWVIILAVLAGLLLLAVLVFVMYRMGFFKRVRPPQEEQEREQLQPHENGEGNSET
Chain of UniProt P17844 (P17844 whole entry): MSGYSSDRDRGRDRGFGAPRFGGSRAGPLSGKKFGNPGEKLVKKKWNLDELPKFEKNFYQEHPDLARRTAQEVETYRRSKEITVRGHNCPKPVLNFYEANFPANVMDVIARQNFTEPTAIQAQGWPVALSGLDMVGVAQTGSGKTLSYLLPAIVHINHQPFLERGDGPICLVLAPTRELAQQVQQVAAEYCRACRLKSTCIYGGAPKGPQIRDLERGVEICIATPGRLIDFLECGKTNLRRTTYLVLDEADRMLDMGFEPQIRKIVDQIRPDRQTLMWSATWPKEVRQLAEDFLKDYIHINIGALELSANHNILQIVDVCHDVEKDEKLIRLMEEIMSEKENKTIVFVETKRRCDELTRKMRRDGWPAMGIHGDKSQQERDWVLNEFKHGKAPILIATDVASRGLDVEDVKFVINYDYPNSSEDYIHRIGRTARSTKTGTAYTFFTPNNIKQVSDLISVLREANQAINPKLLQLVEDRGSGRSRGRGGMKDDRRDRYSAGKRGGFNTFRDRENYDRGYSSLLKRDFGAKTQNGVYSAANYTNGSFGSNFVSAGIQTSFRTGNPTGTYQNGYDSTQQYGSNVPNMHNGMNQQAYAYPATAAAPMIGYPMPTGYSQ
Chain of UniProt P60174 (P60174 whole entry): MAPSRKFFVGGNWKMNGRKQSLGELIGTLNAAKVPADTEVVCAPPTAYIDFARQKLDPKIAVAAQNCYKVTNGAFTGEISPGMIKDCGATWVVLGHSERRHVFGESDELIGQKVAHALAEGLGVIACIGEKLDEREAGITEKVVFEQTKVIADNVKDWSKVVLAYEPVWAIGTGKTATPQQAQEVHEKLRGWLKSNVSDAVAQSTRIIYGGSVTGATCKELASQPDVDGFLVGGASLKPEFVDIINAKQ
Chain of UniProt P61769 (P61769 whole entry): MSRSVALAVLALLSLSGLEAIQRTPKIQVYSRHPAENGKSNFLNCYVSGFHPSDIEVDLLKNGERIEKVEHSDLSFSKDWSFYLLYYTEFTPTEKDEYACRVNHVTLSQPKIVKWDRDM

Target	lysine labeling ratio R10:1
MSN (lysine site: K165) (UniProt P26038)	3.56 (inactive)
CD44 (lysine site: K38) (UniProt P16070)	5.01 (inactive)
COL5A1 (lysine site: K164) (UniProt P20908)	3.25 (inactive)
TPI1 (lysine site: K188) (UniProt P60174)	4.28 (inactive)
DDX5 (lysine site: K284) (UniProt P17844)	0.51 (active)
ANPEP (lysine site: K923) (UniProt P15144)	2.33 (inactive)
UniProt Q15149 (lysine site: K1718)	4.36 (inactive)
FASN (lysine site: K41) (UniProt P49327)	0.712 (active)
M6PR (lysine site: K44) (UniProt P20645)	2.9 (inactive)
EPHB4 (lysine site: K267) (UniProt P54760)	3.27 (inactive)
EGFR (lysine site: K325) (UniProt P00533)	5.84 (inactive)
IDE (lysine site: K364) (UniProt P14735)	2.3 (inactive)
UniProt Q9HDC9 (lysine site: K356)	2.37 (inactive)
LAMA5 (lysine site: K2451) (UniProt O15230)	3.17 (inactive)
UniProt O60462 (lysine site: K547)	4.2 (inactive)
PRDX1 (lysine site: K199) (UniProt Q06830)	2.6 (inactive)
F11R (lysine site: K47) (UniProt Q9Y624)	5.07 (inactive)
ITGA1 (lysine site: K849) (UniProt P56199)	0.921 (active)
ANXA3 (lysine site: K154) (UniProt P12429)	3.32 (inactive)
ANPEP (lysine site: K205) (UniProt P15144)	2.56 (inactive)

Target	lysine labeling ratio R10:1
SLC7A11 (lysine site: K222) (UniProt Q9UPY5)	2.71 (inactive)
FKBP4 (lysine site: K390) (UniProt Q02790)	3.84 (inactive)
ZMPSTE24 (lysine site: K259) (UniProt O75844)	2.08 (inactive)
B2M (lysine site: K26) (UniProt P61769)	10.1 (inactive)
COPA (lysine site: K480) (UniProt P53621)	4.64 (inactive)
ITGAV (lysine site: K165) (UniProt P06756)	10.3 (inactive)
FAT4 (lysine site: K1675) (UniProt Q6V0I7)	1.93 (active)
MSN (lysine site: K400) (UniProt P26038)	3.75 (inactive)
ATP1B1 (lysine site: K134) (UniProt P05026)	6.75 (inactive)
RPL4 (lysine site: K106) (UniProt P36578)	2.43 (inactive)
VASN (lysine site: K133) (UniProt Q6EMK4)	4.74 (inactive)
DIABLO (lysine site: K219) (UniProt Q9NR28)	1.92 (active)
UniProt P07437 (lysine site: K58)	2.92 (inactive)
EZR (lysine site: K344) (UniProt P15311)	7.1 (inactive)
GPI (lysine site: K12) (UniProt P06744)	0.867 (active)
UniProt Q15149 (lysine site: K2025)	4.19 (inactive)
ITGA6 (lysine site: K615) (UniProt P23229)	6.91 (inactive)
MISP (lysine site: K540) (UniProt Q8IVT2)	1 (active)
UniProt O60245 (lysine site: K875)	1.6 (active)
FADS2 (lysine site: K108) (UniProt O95864)	1.75 (active)
